High-throughput results: PubChem BioAssay, National Center for Advancing Translational Sciences (NCATS)
Only some compounds are listed: those with a hit (about 11% of all), similar ones and a draw of the others.
HPGD inh: inhibitors of human 15-hydroxyprostaglandin dehydrogenase (HPGD) | Potency, µM, hits mostly inhibitors | purified HPGD, NADH fluorescence kinetic, PGE2 substrate | 150,000 compounds, 4.3% hits | P15428
Target sequence (P15428 whole entry, looked up): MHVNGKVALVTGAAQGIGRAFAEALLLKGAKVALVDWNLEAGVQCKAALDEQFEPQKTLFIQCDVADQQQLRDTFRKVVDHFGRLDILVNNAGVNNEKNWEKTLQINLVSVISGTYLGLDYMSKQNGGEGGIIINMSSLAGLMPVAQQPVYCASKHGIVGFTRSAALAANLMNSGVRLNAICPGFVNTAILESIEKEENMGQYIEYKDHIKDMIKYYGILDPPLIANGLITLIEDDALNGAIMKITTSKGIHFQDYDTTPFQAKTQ
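NADH formation kinetics: reaction with 30 uM PGE2 and 1 mM NAD+ (final), 20 nM enzyme, Tris-HCl pH 8 with Tween 20, after 15 min compound preincubation at room temperature. Fluorescence change, last versus first of five reads.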
PNC inhibitor: perinucleolar compartment assembly inhibition; PC3M PTB-GFP, PNC prevalence imaging, 16 h; active compounds read low; activity change (PNC), negative = inhibition, % at 10 µM; 140,000 compounds, 3.1% hits; AID 2417;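 active means readout at or below -70, meaning at least 70% loss of cells showing the perinucleolar compartment, a nuclear body marking cancer cells; inconclusive means readout between -30 and a set limit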
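PC3M cells stably expressing PTB-GFP, 750–1000 cells/well, treated 16 h at 37 °C with compound (23 nl of library stock), in duplicate. After paraformaldehyde fixation and Hoechst stain, imaged at 20x; PNC prevalence scored by image analysis.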
ALDH1A1 inh: blocks purified human ALDH1A1 activity; Purified ALDH1A1, NADH fluorescence, propionaldehyde substrate; Potency, µM (series often up to 75.3 µM), actives largely listed as inhibitors; 220,000 compounds, 7.3% hits
RGS12 GoLoco inh: inhibitors of human Gai1-RGS12 GoLoco interaction (red fluorophore); 230,000 compounds, 0.44% hits; AID 880; Gai1:RGS12 GoLoco peptide FP, rhodamine, 10 min; Potency, µM (titrated, usually from 61.6 µM), hits mostly inhibitors; P63096; active means well fitted inhibition curve with a large enough effect, not every such curve was filed as active; inactive means no such curve, though single readings can be large or run the other way; further: nearly all actives have a fitted effect of over 30% in size
Target sequence (P63096 whole entry, looked up): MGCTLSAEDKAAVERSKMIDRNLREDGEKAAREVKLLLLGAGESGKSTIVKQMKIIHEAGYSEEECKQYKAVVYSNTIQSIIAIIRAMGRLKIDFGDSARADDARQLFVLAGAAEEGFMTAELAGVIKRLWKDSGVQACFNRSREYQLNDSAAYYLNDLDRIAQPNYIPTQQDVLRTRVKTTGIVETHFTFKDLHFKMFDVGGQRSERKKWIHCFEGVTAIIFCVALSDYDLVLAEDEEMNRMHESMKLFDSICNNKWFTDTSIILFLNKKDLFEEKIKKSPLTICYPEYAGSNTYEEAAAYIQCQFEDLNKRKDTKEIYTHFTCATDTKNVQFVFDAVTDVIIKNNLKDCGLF
HttQ103 aggreg: inhibitors of mutant huntingtin aggregate formation in PC12 cells | PC12 HttQ103-GFP aggregates, Acumen cytometry, 40 h | Potency, µM (series often up to 46.1 µM), actives largely listed as inhibitors | 220,000 compounds, 1.1% hits | AID 1688; active means well fitted curve in the direction sought with a large enough effect; inconclusive means small, poorly fitted or top-dose-only effect, or another doubt; inactive means no such curve, though single readings can be large; an effect the other way counts as inactive or inconclusive; further: nearly all actives have a fitted effect of over 60% in size
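Aggregate formation scored by laser-scanning cytometer (488 excitation, 500–530 emission) in lysed PC12 cells expressing Q103-GFP after 100 nM tebufenozide induction; library tested in dose series, with ATPLite reagent added in the multiplex.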
HTT ATP protect: protects HTT-Q103 PC12 cells, measured by ATP. PC12 HTT-Q103 induced, cytoprotection, ATP luminescence, 40 h. Potency, µM (series often up to 56.4 µM), actives largely listed as activators. 230,000 compounds, 0.14% hits; active means well fitted curve in the direction sought with a large enough effect; inconclusive means small, poorly fitted or top-dose-only effect, or another doubt; inactive means no such curve, though single readings can be large; an effect the other way counts as inactive or inconclusive; further: nearly all actives have a fitted effect of over 45% in size
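Quantitative HTS on tebufenozide-induced (100 nM) PC12 cells expressing HTTQ103 exon 1–GFP; compounds tested as a concentration series; survival measured via cellular ATP.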
Hits are given with their value; ! = not confirmed by another sample; [ ] = dose if it differs, or a comment. Unless noted, the call rests on the fitted dose curve; in most records, active means well fitted inhibition curve with a large enough effect (not every such curve was filed as active); inconclusive means small, poorly fitted or top-dose-only effect, or another doubt; inactive means no such curve, though single readings can be large or run the other way.

COc1ccc(OCC(=O)N2CCN(Cc3ccc4c(c3)OCO4)CC2)cc1 was read as ALDH1A1 inh inactive, RGS12 GoLoco inh inactive, HttQ103 aggreg inactive[9.22 µM] and HTT ATP protect inactive[10 µM].
For CCC(=O)OC1CCC2C3CCC4=CC(=O)CC[C@@]4(C)C3CC[C@]12C (some centres undefined) the results were HPGD inh inactive, ALDH1A1 inh inactive, RGS12 GoLoco inh 14µM and HTT ATP protect inactive.
CC1Cc2c(cnc3c2CN(C)CC3)CO1 (centres undefined) was read as ALDH1A1 inh inactive[13.5 µM] and HTT ATP protect inactive[10 µM].
For COC(=O)C1=Nc2ccccc2/C1=C\c1c(O)n(C)c(=O)n(C)c1=O the results were RGS12 GoLoco inh inactive, HttQ103 aggreg inactive[9.22 µM] and HTT ATP protect inactive[10 µM].
`C=CCOc1ccc(CC2C(=O)N(C)C(=O)N(C)C2=O)cc1` gave HPGD inh inactive, PNC inhibitor inactive, ALDH1A1 inh inconclusive, RGS12 GoLoco inh inactive, HttQ103 aggreg inactive and HTT ATP protect inactive[10 µM].
Screening Cc1ccc(/C=C2/C(=O)NC(=O)N(CCc3ccc(F)cc3)C2=O)o1 returned HPGD inh 3.5µM, PNC inhibitor inconclusive, ALDH1A1 inh 5.6µM, RGS12 GoLoco inh inactive, HttQ103 aggreg inactive and HTT ATP protect inactive.
For CCCn1nc2ccccc2c1P(=O)(N1CCOCC1)N1CCOCC1 the results were HPGD inh inactive, PNC inhibitor -90.1, ALDH1A1 inh inactive, RGS12 GoLoco inh inactive, HttQ103 aggreg inactive and HTT ATP protect inactive[10 µM].
Screening COc1ccc(CN2CCN(Cc3ccccc3)CC2)c(OC)c1 returned HPGD inh inactive, PNC inhibitor inactive, ALDH1A1 inh inactive, RGS12 GoLoco inh inactive, HttQ103 aggreg inactive and HTT ATP protect inactive.
O=[As](O)(O)c1ccc(N=Nc2ccc([As](=O)(O)O)cc2)cc1 was read as HPGD inh inactive, ALDH1A1 inh inactive[13.5 µM], RGS12 GoLoco inh inactive[14.2 µM] and HTT ATP protect inactive[10 µM].
CC[C@]1(OC(=O)CN)C(=O)OCc2c1cc1n(c2=O)Cc2cc3ccccc3nc2-1 was read as HPGD inh inconclusive, ALDH1A1 inh inconclusive, RGS12 GoLoco inh inactive[14.2 µM] and HTT ATP protect inactive[10 µM].
Screening O=C1/C(=C\c2ccccc2)C[C@@]2(O)[C@H]3Cc4ccc(O)c5c4[C@@]2(CCN3CC2CC2)[C@@H]1O5 returned HPGD inh inactive, ALDH1A1 inh inactive, RGS12 GoLoco inh inactive and HTT ATP protect inactive.
O=c1c(O)c(-c2ccc(O)c(O)c2)oc2c(O)c(O)cc(O)c12 was read as HPGD inh 17.8µM, ALDH1A1 inh 35.5µM, RGS12 GoLoco inh inactive and HTT ATP protect inactive.
`C[C@@H]1OC=C2[C@@H](O)[C@H]3O[C@H]3C(=O)[C@@]23[C@H]1[C@H]1C2=C([C@@H](O)[C@H]4O[C@@H]4C2=O)[C@@H]3O[C@@H]1C` gave ALDH1A1 inh inactive[13.5 µM] and HTT ATP protect 5.6µM.
Screening COc1ccc(OC)c(-n2c(O)c(/C=C3\C(C)=Nc4ccccc43)c(=O)[nH]c2=O)c1 returned RGS12 GoLoco inh inactive, HttQ103 aggreg inactive[9.22 µM] and HTT ATP protect inactive[10 µM].
For CC(=O)[C@@H]1CC[C@@H]2[C@@H]3CCC4=CC(=O)CC[C@@]4(C)[C@H]3CC[C@]21C the results were HPGD inh inactive, ALDH1A1 inh inactive, RGS12 GoLoco inh inactive and HTT ATP protect inactive.
For CCOc1cc(-c2c(C#N)c(=O)[nH]c3c2c(C)nn3-c2ccc(F)cc2)ccc1O the results were HPGD inh inconclusive, PNC inhibitor inactive, ALDH1A1 inh inconclusive, RGS12 GoLoco inh inactive, HttQ103 aggreg 13µM and HTT ATP protect inactive.
`O=C1NC(=O)C(=Cc2cc([N+](=O)[O-])ccc2N2CCCCC2)C(=O)N1` gave ALDH1A1 inh inactive, RGS12 GoLoco inh inactive, HttQ103 aggreg inactive and HTT ATP protect inactive.
Screening CC(=O)Nc1c2sscc-2n(C)c1=O returned HPGD inh inactive, ALDH1A1 inh inactive, RGS12 GoLoco inh inactive and HTT ATP protect inactive.
`CC(=O)[C@H]1CC[C@H]2[C@@H]3CCC4=CC(=O)CC[C@]4(C)[C@H]3CC[C@]12C` gave HPGD inh inactive, PNC inhibitor inactive, ALDH1A1 inh 11µM!, RGS12 GoLoco inh inactive, HttQ103 aggreg inactive and HTT ATP protect inactive[1.9 µM].
C=C(CC1(CNP(=O)(c2ccccc2)c2ccccc2)CC1)c1ccccc1 was read as HPGD inh inactive, ALDH1A1 inh inactive, RGS12 GoLoco inh inactive and HTT ATP protect inactive.
Screening CC1=C(/C=C/c2ccccc2)CCN(C)C1 returned HPGD inh inactive, PNC inhibitor inactive, ALDH1A1 inh 11.2µM, RGS12 GoLoco inh inactive, HttQ103 aggreg inactive and HTT ATP protect inactive.
Screening COc1cc(C(c2c(C)[nH]n(-c3ccccc3)c2=O)c2c(C)[nH]n(-c3ccccc3)c2=O)cc(OC)c1OC returned HPGD inh inactive, PNC inhibitor inconclusive, ALDH1A1 inh inactive, RGS12 GoLoco inh inactive, HttQ103 aggreg inactive and HTT ATP protect inactive.
`C/C=C1\C[C@H](C)[C@](O)(CO)C(=O)OCC2=CCN3CC[C@@H](OC1=O)[C@@H]23` gave HTT ATP protect inactive.
Screening COc1cccc(CN2CCN(C(=O)COc3ccc4ccccc4c3)CC2)c1 returned HPGD inh inactive, PNC inhibitor inactive, ALDH1A1 inh 25µM, RGS12 GoLoco inh inactive, HttQ103 aggreg inactive[9.22 µM] and HTT ATP protect inactive.
`Cc1ccccc1C1=NCC(=O)N(CC(=O)NCc2ccco2)c2sc3c(c21)CCCC3` gave HPGD inh 40µM, PNC inhibitor inactive, ALDH1A1 inh 40µM, RGS12 GoLoco inh inactive, HttQ103 aggreg inactive and HTT ATP protect inactive.
`COc1ccc(CN2CCN(C(=O)Cc3ccccc3)CC2)c(OC)c1` gave HPGD inh inactive, PNC inhibitor inactive, ALDH1A1 inh 18µM, RGS12 GoLoco inh inactive, HttQ103 aggreg inactive and HTT ATP protect inactive[10 µM].
Screening Clc1nc(Cl)nc(Nc2ccccc2Cl)n1 returned HPGD inh inactive, ALDH1A1 inh inactive, RGS12 GoLoco inh inactive and HTT ATP protect inactive.
Screening C1CCOC1 returned HPGD inh inactive, ALDH1A1 inh inconclusive, RGS12 GoLoco inh inactive and HTT ATP protect inactive.
`CCCCCc1cc(O)c2c(c1)OC(C)(C)C1CC=C(C)CC21` (centres undefined) gave HttQ103 aggreg inactive and HTT ATP protect inactive.
O=C1CC2(CCCC2)CC(=O)N1CCCCN1CCN(c2ncccn2)CC1 was read as HPGD inh inactive, PNC inhibitor inactive, ALDH1A1 inh 3.55µM, RGS12 GoLoco inh inactive, HttQ103 aggreg inactive and HTT ATP protect inconclusive.
Screening O=C1NC(=O)N(CCc2ccc(F)cc2)C(=O)/C1=C/c1ccco1 returned ALDH1A1 inh 2.5µM, RGS12 GoLoco inh inactive, HttQ103 aggreg inactive and HTT ATP protect inactive.
`O=C1N[C@@]2(CN3CCC2CC3)C(=O)N1CN(Cc1ccccc1)c1ccccc1` gave HPGD inh inactive, ALDH1A1 inh inactive[13.5 µM], RGS12 GoLoco inh inactive[14.2 µM] and HTT ATP protect inactive[10 µM].
For O=Cc1cn(Cc2cccc([N+](=O)[O-])c2)c2ccccc12 the results were HPGD inh inactive, PNC inhibitor inconclusive, ALDH1A1 inh 4µM, RGS12 GoLoco inh inactive, HttQ103 aggreg inactive and HTT ATP protect inactive[10 µM].
